TAR Tat displ = HIV-1 TAR-Tat binding disruption. 100,000 tested, 0.6% active. z-score (test concentration not listed). HIV-1 TAR RNA, Tat peptide displacement FRET; stronger effect = higher value. AID 1259389; active means z-score of 3 or more in at least 2 runs
CDC25B-CDK2 inh = human CDC25B-CDK2/CyclinA binding inhibition; z-score (concentration not given with the values); 94,000 tested, 0.72% active; P30305+P24941; HTRF CDC25B-CDK2/CyclinA binding, anti-His/anti-Flag; stronger effect = higher value; in the data active means z-score above about 3.2
Active calls of the source: *; / = no result given. An excerpt weighted towards active compounds, which were near 0.9% of everything screened.

SMILES	TAR Tat displ	CDC25B-CDK2 inh
O=C(NCCCO)Nc1ccc2snnc2c1	1.5	6.5*
Cc1nn(Cc2ccc(F)cc2)c(C)c1NC(=O)CCCn1nc([N+](=O)[O-])c(Br)c1C	-0.33	-0.36
N#CC1=C2SCN(c3cccc(Cl)c3)CN2C(=O)CC1c1ccc(F)cc1 (stereo not given)	-0.98	7.4*
CCCc1nn2c(=O)cc(COC(=O)c3ccccc3C)nc2s1	-0.6	/
CCOc1ccc(C2CC(=O)N3CN(C(C)c4ccccc4)CSC3=C2C#N)cc1 (stereo not given)	3.2	5.3*
O=C(Nc1ccc(-n2cnnn2)cc1)c1cccs1	1.7	0.12
COC(=O)C1=C(C)Nc2nc(SCC(C)C)[nH]c(=O)c2C1c1ccccc1 (stereo not given)	0.31	-1.7
Cc1noc2ncnc(N3CCCCC3C)c12 (stereo not given)	0.49	/
COCCN1C(=O)C2C(C(=O)Nc3cccc(OC)c3)C3C=CC2(O3)C1C(=O)NC1CCCCC1 (stereo not given)	-0.45	-0.04
O=C(O)c1c[nH]c2ccc(S(=O)(=O)N3CCCC3c3ccco3)cc2c1=O (stereo not given)	5.5*	-1.1
O=C1c2ccccc2-c2c1cccc2C(=O)N1CCOCC1	-0.31	17*
C#CCSc1nnc(-c2ccco2)o1	/	-1.4
Cc1c2c(=O)n(-c3ccccc3)[nH]c2cc(=O)n1Cc1ccco1	9.6*	4.3
COc1cc(CNc2ccc3[nH]c(=O)[nH]c3c2)cc(Br)c1OCc1ccc(F)cc1	-2.9	7.2*
O=C(CSC1=NS(=O)(=O)c2cc(F)ccc2N1)OCc1ccccc1	0.62	/
COc1ccc(S(=O)(=O)c2cnc3cc(OC)c(OC)cc3c2NCc2ccc(F)cc2)cc1	0.87	0.19
CC(C)Cn1cc(NC(=O)N(Cc2ccccc2)C(C)C)c2ccccc2c1=O	6.6*	/
Cc1cc(NC(=O)CSc2ccsc2[N+](=O)[O-])ccc1Br	-0.7	/
Cc1ccc2oc3c(c(=O)c2c1)C(c1cccnc1)N(CCCN1CCOCC1)C3=O (stereo not given)	1.7	/
O=C(CSc1nccn(-c2ccc(F)cc2)c1=O)Nc1ccc(Br)cc1	1.1	/
COc1ccc2nc(Nc3sc4c(c3C(N)=O)CCCC4)sc2c1	-1.3	4.3*
Cc1cc2nc(CSc3ccccc3N)c(=O)[nH]c2cc1C	-0.63	/
COC(=O)C1Cc2cc(OC)c(OC)cc2C(Cc2ccc(OC)c(OC)c2)=N1 (stereo not given)	-0.5	8.9*
COc1ccccc1-n1cnc2cc(NCc3ccco3)ccc21	-0.57	6.2
COc1ccc(S(=O)(=O)N2CCN(c3cc(N(C)C)nc(C)n3)CC2)cc1OC	1.1	1.2
SMILES	TAR Tat displ	CDC25B-CDK2 inh
O=c1[nH]c2ccc(S(=O)(=O)N3CCN(c4ccccc4)CC3)cc2[nH]c1=O	/	-0.51
CCC(C)NS(=O)(=O)c1ccc(-c2cc(C(F)(F)F)on2)s1 (stereo not given)	1.2	/
CC(=O)N1CCc2cc(S(=O)(=O)C(C)CC(=O)Nc3ccc(F)cc3F)ccc21 (stereo not given)	1.8	/
CN1CCN(c2cc(Nc3ccc4c(c3)OCCO4)c3c4c(onc24)-c2ccccc2C3=O)CC1	-7	11*
CCOCCCNC(=O)Nc1nnc(N2CCCC(C)C2)s1 (stereo not given)	-0.07	-2.5
CCC(C(=O)NC)N1C(=O)CCn2nc(C)cc21 (stereo not given)	1.1	/
O=C1CC(C(=O)Nc2ccc3c(c2)OCO3)n2ncnc2N1 (stereo not given)	-2.1	0.99
CCC(C)NC(=O)Cn1c(=O)oc2cc(S(=O)(=O)N3CCCC3)ccc21 (stereo not given)	/	-1.7
CS(=O)(=O)CCC(C(=O)NCc1ccc2c(c1)OCO2)N1Cc2ccccc2C1=O (stereo not given)	0.52	/
CCC(O)c1nc2ccccc2n1CCCOc1cccc(C)c1C (stereo not given)	1	-0.96
Cc1csc2nc(COC(=O)Cc3ccccc3)cc(=O)n12	1.1	/
Cc1nc2c(c(SCC(=O)Nc3cccc(Cl)c3)n1)CCC2	-0.34	0.62
COc1cc(C)c(S(=O)(=O)N2CCc3cc4ccc(C)cc4nc32)cc1C	0.4	-1.5
Cc1cc(-c2ccccc2)c2c(n1)sc1c(O)cc(=O)[nH]c12	-1.1	-1.6
Cc1ccc(-c2nc(SCc3cc(=O)n4cc(C)sc4n3)n[nH]2)cc1	0.73	/
Cc1ccccc1N1CSC2=C(C#N)C(c3ccc(F)cc3)CC(=O)N2C1 (stereo not given)	-1.9	4.4*
Cc1c(C(=O)O)sc2ncnc(Nc3ccccc3)c12	-8.3	/
CCC(C(=O)Nc1cccc(F)c1)n1nc(C)c2sc3ccccc3c2c1=O (stereo not given)	2.6	-1.5
CCOC(=O)C(C)c1nc2ccccc2[nH]c1=O (stereo not given)	/	-0.92
Cc1ccn2c(=O)c(Cc3nnc(SCC(=O)NC(C)(C)C)n3C)c(C)nc2c1	0.86	0.9
CN1CCN(c2cc(Nc3ccc4c(c3)OCO4)c3c4c(onc24)-c2ccccc2C3=O)CC1	-7	10*
CCn1ncc(C2=NOC(C(=O)Nc3ccc(F)c(Cl)c3)C2)c1C (stereo not given)	1.7	-1.3
CCC(=O)OCc1cc(=O)n2nc(-c3cccs3)sc2n1	19*	/
COc1ccc(C2CC(=O)N3CN(C(C)c4ccccc4)CSC3=C2C#N)cc1 (stereo not given)	-1.9	5.3*
N#CC1=C2N=C(N)c3ccccc3N2C2=C(C(=O)CCC2)C1c1ccccc1Cl (stereo not given)	-1.2	-0.95

Screens from PubChem.
